Measured values taken from PubChem BioAssay (Tox21).
A number with no mark means an inactive call. Records with an inconclusive call do not appear. Where a call stands in place of a potency, no number is given. Active and inactive are the calls of the source. The call rests on the fitted dose curve; in most records, active means well fitted curve in the direction sought with a large enough effect in the repeat runs; inconclusive means weak or mixed curves; inactive means no such curve, though single readings can be large; an effect the other way counts as inactive or inconclusive.

Key:
[1] = qHTS RealTime-Glo MT Cell Viability Assay in HepG2 cells - 24 hour (AID 1224867); further: nearly all actives have a fitted effect of over 50% in size
Method in brief: (§1)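 HepG2 cells (600/well) were dispensed with RealTime-Glo reagents, incubated 5 h at 37 °C, then treated with compounds in DMSO for up to 40 h. Nonlytic NanoLuc luminescence reflecting viable cells was read at each stated time point.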

[2] = qHTS RealTime-Glo MT Cell Viability Assay in HEK293 cells - 32 hour (AID 1224868); further: top concentration of the series differs between compounds; nearly all actives have a fitted effect of over 50% in size
Method in brief: (§2)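 HEK293 cells seeded with NanoLuc/prosubstrate reagent, rested 5 h at 37 C, then dosed and kept at 37 C up to 40 h. Nonlytic real-time luminescence from viable cells read at 0, 8, 16, 24, 32 and 40 h.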

[3] = A CellTox Green Cytotoxicity Assay to monitor cytotoxicity in HEK293 cells - 0 hour (AID 1224869); further: nearly all actives have a fitted effect of over 50% in size
Method in brief: (§3)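 Fluorescence from a DNA-binding dye excluded by viable cells was measured repeatedly in the same HEK293 wells (600 cells/well) during continuous compound exposure at 37 C. Each assay gives one read point: 0, 8, 16, 24, 32 or 40 h.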

[4] = A CellTox Green Cytotoxicity Assay to monitor cytotoxicity in HEK293 cells - 40 hour (AID 1224871); further: nearly all actives have a fitted effect of over 45% in size
Method in brief: as §3

[5] = qHTS RealTime-Glo MT Cell Viability Assay in HEK293 cells - 16 hour (AID 1224872); further: nearly all actives have a fitted effect of over 50% in size; further: potency means the concentration at half of the fitted maximal effect
Method in brief: as §2

[6] = qHTS RealTime-Glo MT Cell Viability Assay in HepG2 cells - 8 hour (AID 1224873); further: nearly all actives have a fitted effect of over 55% in size
Method in brief: (§4)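 HepG2 cells mixed with RealTime-Glo MT reagents (NanoLuc plus cell-permeant prosubstrate) were seeded at 600 cells/well, incubated 5 h at 37 C/5% CO2, then pinned with compounds in DMSO; nonlytic luminescence tracked viability during 40 h treatment.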

[7] = qHTS RealTime-Glo MT Cell Viability Assay in HEK293 cells - 40 hour (AID 1224874); conditions: RealTime-Glo luminescence; max response: stronger effect = lower value; further: nearly all actives have a fitted effect of over 50% in size
Method in brief: (§5)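 Luminescence, which tracks viable cell number through reduction of the prosubstrate to a NanoLuc substrate, was read over continuous 37 C culture. Cells (600/well) were premixed with reagent and rested 5 h before 23 nL of compound in DMSO was pinned.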

[8] = A CellTox Green Cytotoxicity Assay to monitor cytotoxicity in HEK293 cells - 24 hour (AID 1224875); further: series mostly up to about 77 µM; nearly all actives have a fitted effect of over 45% in size
Method in brief: as §3

[9] = A CellTox Green Cytotoxicity Assay to monitor cytotoxicity in HepG2 cells - 16 hour (AID 1224876); further: nearly all actives have a fitted effect of over 45% in size
Method in brief: (§6)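 Real-time cytotoxicity: fluorescence of a cell-impermeant cyanine dye binding DNA of dead HepG2 cells, measured repeatedly (0–40 h) during compound exposure at 37 C. Cells seeded 600/well with reagent, dosed after 5 h.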

[10] = qHTS RealTime-Glo MT Cell Viability Assay in HepG2 cells - 32 hour (AID 1224877); further: nearly all actives have a fitted effect of over 55% in size
Method in brief: as §1

[11] = A CellTox Green Cytotoxicity Assay to monitor cytotoxicity in HepG2 cells - 24 hour (AID 1224878); further: nearly all actives have a fitted effect of over 45% in size
Method in brief: as §6

[12] = A CellTox Green Cytotoxicity Assay to monitor cytotoxicity in HepG2 cells - 40 hour (AID 1224879); further: nearly all actives have a fitted effect of over 40% in size
Method in brief: as §6

[13] = qHTS RealTime-Glo MT Cell Viability Assay in HEK293 cells - 0 hour (AID 1224880)
Method in brief: as §5

[14] = A CellTox Green Cytotoxicity Assay to monitor cytotoxicity in HEK293 cells - 32 hour (AID 1224881); further: nearly all actives have a fitted effect of over 40% in size
Method in brief: as §3

[15] = A CellTox Green Cytotoxicity Assay to monitor cytotoxicity in HepG2 cells - 0 hour (AID 1224882); further: nearly all actives have a fitted effect of over 35% in size
Method in brief: as §6

[16] = A CellTox Green Cytotoxicity Assay to monitor cytotoxicity in HepG2 cells - 32 hour (AID 1224883); further: nearly all actives have a fitted effect of over 50% in size
Method in brief: as §6

[17] = A CellTox Green Cytotoxicity Assay to monitor cytotoxicity in HEK293 cells - 8 hour (AID 1224884); further: nearly all actives have a fitted effect of over 35% in size
Method in brief: as §3

[18] = qHTS RealTime-Glo MT Cell Viability Assay in HepG2 cells - 16 hour (AID 1224885); further: nearly all actives have a fitted effect of over 50% in size
Method in brief: as §1

[19] = qHTS RealTime-Glo MT Cell Viability Assay in HepG2 cells - 40 hour (AID 1224870); further: nearly all actives have a fitted effect of over 50% in size
Method in brief: as §4

SMILES | outcome [1] | Potency [2] | Potency [3] | Potency [4] | Potency [5] | outcome [6] | max response [7] [%] | Potency [8] | Potency [9] | outcome [10] | Potency [11] | Potency [12] | outcome [13] | Potency [14] | Potency [15] | Potency [16] | Potency [17] | outcome [18] | outcome [19]
NC(Cc1c[nH]c2ccccc12)C(=O)O (stereo not given) | inactive | inactive | inactive | inactive | inactive | inactive | 13.4 | inactive | inactive | inactive | inactive | inactive | inactive | inactive | inactive | inactive | inactive | inactive | 
Cc1cc(O)c2c(c1)C(=O)c1cccc(O)c1C2=O | inactive | inactive | inactive | inactive | inactive | inactive | 3.33 | inactive | inactive | inactive | inactive | inactive | inactive | inactive | inactive | inactive | inactive |  | 
CCC1Nc2cc(Cl)c(S(N)(=O)=O)cc2S(=O)(=O)N1 (stereo not given) | inactive | inactive | inactive | inactive | inactive | inactive | -2.14 | inactive | inactive | inactive | inactive | inactive | inactive | inactive | inactive | inactive | inactive | inactive | 
CC(CC(=O)O)CC(C)(C)C (stereo not given) | inactive | inactive |  | inactive | inactive | inactive | -0.126 | inactive | inactive | inactive | inactive | inactive | inactive | inactive | inactive | inactive | inactive |  | inactive
CC(C)CCCCCCOC(=O)C1CCCCC1C(=O)OCCCCCCC(C)C (stereo not given) | inactive | inactive |  | inactive | inactive |  | 14.8 | inactive | inactive | inactive | inactive | inactive | inactive | inactive | inactive | inactive | inactive | inactive | inactive
CCOC(=O)C(C)(C)C | inactive | inactive |  | inactive | inactive | inactive | -0.816 | inactive | inactive | inactive | inactive | inactive | inactive | inactive | inactive | inactive | inactive | inactive | inactive
CO[Si](CCCS)(OC)OC | inactive | inactive | inactive | inactive | inactive | inactive | 0.328 | inactive | inactive |  | inactive | inactive | inactive | inactive |  | inactive | inactive |  | 
N#CCCOCCOCCC#N |  | inactive | inactive | inactive | inactive | inactive | 9.79 | inactive | inactive |  | inactive |  | inactive | inactive |  | inactive | inactive | inactive | 
CN(C)CCCNCCC#N |  | inactive | inactive | inactive | inactive | inactive | 6.65 | inactive | inactive |  | inactive | inactive | inactive | inactive | inactive | inactive | inactive | inactive | inactive
CCCCCCCCCCCCC1CO1 (stereo not given) |  | inactive |  |  | inactive | inactive | -5.34 | inactive | inactive | inactive | inactive |  | inactive | inactive | inactive | inactive | inactive | inactive | inactive
CCCCOC(=O)[C@@H](C)Oc1ccc(Oc2ccc(C(F)(F)F)cn2)cc1 |  |  | inactive | inactive | 31.1 µM (active) | inactive |  | inactive |  |  | inactive | inactive | inactive | inactive | inactive | inactive | inactive | inactive | inactive
